# According to PubChem BioAssay AID1347383 (Zoeller Lab, School of Medicine, Boston University, 2020):
# Activity calls are given as the source filed them.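 How the source made its calls: active means cell survival after UV exposure 2 SD above solvent-only control wells at 10 µM, confirmed on one or two repeats; inactive means the rest.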
# Assay: cell survival after pyrene fatty acid photosensitization – ZR-82 cells, Analyticon library, screen 2, phospholipid biosynthesis inhibitor project, primary screen (AID 1347383);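 further: survival reflects blocked phospholipid synthesis cutting uptake of the phototoxic fatty acid; compound and fatty acid exposure 3 h then viability read next day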
# Conditions: ZR-82 CHO cells, pyrene-fatty acid UV killing, CellTiter Blue; at 10 µM; peroxisome-deficient CHO-K1 variant; with DGAT-1, DGAT-2 and ACAT inhibitors
row,Structure (SMILES),outcome
1,CO[C@H]1/C=C/[C@@](C)(O)/C=C/C(=O)O[C@H](C)[C@@H](C)CC/C=C/1C,inactive
2,COc1cc(CC(C)C(C)Cc2ccc(O)c(OC)c2)ccc1O (stereo not drawn),inactive
3,CC(C)=CCCC1(C)C=Cc2c(c(C)cc3c2[nH]c2ccccc23)O1 (stereo not drawn),inactive
4,COc1ccc(C)c2c(O)c(CC=C(C)C)c(=O)oc12,inactive
5,C/C=C/C(O)CC(=O)O (stereo not drawn),inactive
6,C=C1CCc2occ(C)c2[C@H]2[C@H]1[C@@]13O[C@@]1(C[C@@H](C)[C@H]3OC(C)=O)[C@H]1O[C@@]21C,inactive
7,COc1cc2c(c(OC)c1OC)-c1ccc(OC)c(=O)cc1[C@@H](NC(C)=O)CC2,inactive
8,COc1cc(O)c(C(=O)c2c(C)cc(O)cc2OC)c(O)c1,inactive
9,O=C(c1cccc(O)c1)c1c(O)cc(O)cc1O,inactive
10,C=CCc1ccc(OC(C)Cc2cc(OC)c(OC)c(OC)c2)c(OC)c1 (stereo not drawn),inactive
11,COC(=O)C1=CO[C@@H](C)[C@H]2CN3CCc4c([nH]c5ccccc45)[C@@H]3C[C@H]12,active
12,CC1OC(n2cnc3c(N)ncnc32)C(O)C1O (stereo not drawn),inactive
13,CC1CCCC[C@H]2C(=O)C=C[C@H](O)[C@@H]2CC(=O)O1 (stereo partly drawn),inactive
14,O=C1CC(c2ccc(O)cc2)Oc2cc(O)ccc21 (stereo not drawn),inactive
15,C/C1=C\CCC2=C[C@@H](OC2=O)c2c(C)coc2C1,inactive
16,COc1cc2c(c3c1C(=O)C[C@@H](C)O3)CCO2,inactive
17,COc1ccc(OC2OC(COC3OCC(O)C(O)C3O)C(O)C(O)C2O)cc1OC (stereo not drawn),inactive
18,CC1Cc2cc(O)c(O)cc2C(c2ccc(O)cc2)C1C (stereo not drawn),inactive
